# Experimental data reported in the supplement of paper PMC3724861.
# Only a selection was taken, and hits are over-represented in it overall. The true hit rate is not given. Values without a mark were called inactive.
# System: T1, Caupolican (Caup) homeodomain DNA-binding domain
# T1 sequence: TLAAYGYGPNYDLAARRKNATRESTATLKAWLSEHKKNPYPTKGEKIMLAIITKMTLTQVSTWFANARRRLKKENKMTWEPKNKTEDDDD
# Test: PBM E-score (8-mer, recovered from the published 9-mer minima) (E-score (dimensionless, -0.5 to 0.5)); Drosophila protein; higher = stronger relative binding preference, active = 0.31 or more
# Outline: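 Caup's homeodomain DNA-binding domain (residues 214-303) was produced by in vitro transcription and translation and applied at 100 nM to custom-designed protein binding microarrays. Each value is an enrichment score giving relative binding preference for a short DNA word; higher means stronger. Published 9-mer scores were the minimum of their two constituent 8-mer scores, and the 8-mer values were recovered from those minima. A cutoff of 0.31 marks candidate binding sequences.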
row,Sequence,PBM E-score
1,ACTCAAGA,-0.0159
2,AGTACCAA,0.128
3,GCCGTCCC,-0.25
4,ATGAGCTC,-0.0796
5,ATCTACAT,0.29
6,CATCCTGA,0.007
7,CGGAGTAG,-0.0319
8,TCTGTACA,0.281
9,CAACATTC,0.0579
10,AGCGGGGG,-0.28
11,ACGGACCC,-0.139
12,CATGTGTA,0.308
13,ATGATGTG,0.0894
14,CGTAATGA,0.094
15,TAGTGTCA,0.182
16,GTATAAAA,0.116
17,CTGTCATA,0.246
18,AGCACATG,0.164
19,GAATGTAA,0.223
20,GTGTTACA,0.381 (active)
21,GCATTAGC,-0.144
22,AATGTTTC,0.143
23,AACAAGGT,0.293
24,GTCGGCCA,-0.0886

row,Sequence,PBM E-score
1,GCACACAA,0.0665
2,GAACATAA,0.282
3,ATCCAATC,0.102
4,AACAAACC,0.161
5,AGTACACT,0.181
6,AATAGCCT,-0.0311
7,CAACAATG,0.323 (active)
8,AGATGTCA,0.279
9,GATCTAGA,-0.0194
10,GCTGTGGA,-0.0809
11,ACAGCGAG,-0.0026
12,GAGCACAC,0.00424
13,ATTGTTAC,0.307
14,TAATACAA,0.278
15,AAACATAT,0.325 (active)
16,TACACGAA,0.371 (active)
17,CGTGTAAA,0.377 (active)
18,GATGTGCA,0.102
19,CATGTCGA,0.412 (active)
20,CGTGTAAC,0.321 (active)
21,CCGGAGAG,-0.159
22,CATGTTAC,0.42 (active)
23,GTGTATTA,0.297
24,ACGTAATC,0.155

row,Sequence,PBM E-score
1,ATAACAAT,0.254
2,GATTGTAA,0.205
3,CTGTACGC,0.037
4,TATGACAA,0.314 (active)
5,TCAGTTAA,0.0667
6,AAGTATCG,0.134
7,AGATCCAT,-0.0856
8,AGTTTTGA,0.0657
9,AACACGTT,0.292
10,AACAAACG,0.114
11,ACACGTCG,0.212
12,AATTGAGT,0.131
13,GATTACCA,0.0721
14,GTCATGTA,0.43 (active)
15,TACTAACA,0.253
16,TTAAACAA,0.23
17,AGCTTGTA,0.368 (active)
18,ATCATGAC,0.233
19,ACTACAGG,0.199
20,ACTACAAG,≥ 0.378 (active)
21,AACATGCT,0.376 (active)
22,ATATGTGG,0.182
23,ATTACAAT,0.298
24,ATCCGCGG,-0.111

row,Sequence,PBM E-score
1,GTACATTA,0.322 (active)
2,GTGTACCA,0.308
3,CACGCACA,0.0915
4,ATTACATC,0.374 (active)
5,GGCATGAA,0.0161
6,AACGACAT,0.358 (active)
7,GGACAACC,0.169
8,CACACTGC,-0.0174
9,GTACAAAA,0.323 (active)
10,CATACAAC,0.27
11,CAATGTTC,0.218
12,AATATGTC,0.297
13,AGTCATAA,0.146
14,CATGTCGG,0.357 (active)
15,GTGTTGCA,0.184
16,GAATAGCC,-0.146
17,TCTGTCAA,0.157
18,CCATGCTA,0.102
19,GGCTTGCA,-0.0355
20,CCTCTACG,-0.0999
21,GAGCCTCA,-0.214
22,CACATGCA,0.166
23,ACAATTCG,0.163
24,ATGGTACG,0.0989

row,Sequence,PBM E-score
1,AAACATTC,0.209
2,CCCATGCA,-0.119
3,ACATGCAG,0.294
4,GAACATGA,0.421 (active)
5,AGGTCTCA,-0.08
6,CGTGTATA,0.321 (active)
7,GGATACCC,-0.15
8,AGCGAGGG,-0.182
9,GCACATCA,0.0977
10,ATGTACTA,0.398 (active)
11,CGATGTTC,0.249
12,CTATAACA,0.257
13,ATAACTTG,0.197
14,CGTACAGC,0.00506
15,AATACATG,0.424 (active)
16,GCAAGACA,0.0548
17,GAGTGCAA,0.065
18,CGACATGA,0.395 (active)
19,GAGGGAGA,-0.155
20,TATCGTAA,0.114
21,AGCGTCCA,-0.0936
22,AAAGTGGT,0.0391
23,AAAGTTTG,0.0257
24,CATCCCGC,-0.146

row,Sequence,PBM E-score
1,CCGCAGCC,-0.25
2,CCCTGTAC,0.158
3,CCATCCCC,-0.241
4,GGTATGTA,0.277
5,CCATGCTC,-0.00716
6,CTGTTTGA,0.188
7,TCAACGAA,0.0771
8,CCCTTACA,0.152
9,CTCCGGAA,-0.126
10,AACCGGGA,-0.0571
11,AATTTGGA,0.0747
12,AAATGACG,0.171
13,ACAAATGG,0.193
14,ACATCGCT,0.178
15,GCAAGTTA,0.0766
16,ACGTTCAT,0.101
17,ATGTGTTG,0.34 (active)
18,ACTCCTTG,0.0436
19,ATTGTACC,0.2
20,AAGGTGGA,-0.0864
21,AGTACATA,0.381 (active)
22,CTCTGTTA,0.107
23,AGTGTTTA,0.176
24,ATGTAGAA,0.281

row,Sequence,PBM E-score
1,GCATGTGA,0.176
2,CATGTAGG,0.356 (active)
3,CTCTGTAA,0.12
4,GGATATCA,0.0642
5,TCTACACA,0.157
6,ACCTACCT,-0.066
7,ATGTATTG,0.344 (active)
8,AGATGCAC,-0.00186
9,ATTATGTA,0.327 (active)
10,CATTTCTA,0.102
11,CCGCGTCA,-0.126
12,AGCTGGTG,-0.0997
13,TGCGCTAA,0.0295
14,GCATACAC,0.208
15,GGATGTTA,0.204
16,ACTACATC,0.33 (active)
17,CCGAGGGC,-0.267
18,GCGTGTCC,0.223
19,CGCCCCAG,-0.238
20,GATGCATA,0.0414
21,ATGCTGGG,-0.069
22,AGTCCATG,0.0703
23,AAATGTAT,0.241
24,CACCCACG,-0.151

row,Sequence,PBM E-score
1,GATATGGC,-0.0691
2,ATGTTCGG,0.244
3,CCATGTTA,0.406 (active)
4,CAACTACA,0.287
5,AGTACGTG,0.0988
6,ACATACAT,0.427 (active)
7,ACACACGT,0.254
8,CTCGCGTA,-0.0439
9,AAAAACAT,0.296
10,ACATGTGA,0.312 (active)
11,ACATGCGT,0.346 (active)
12,CTATGTAA,0.338 (active)
13,GATGAATC,0.106
14,AGAGTCCC,-0.228
15,ATGTTTAA,0.367 (active)
16,GATTGTAC,0.235
17,AGCGGTTA,-0.0759
18,CGACAACC,0.186
19,AACAAAGA,0.0783
20,CGCGCTAG,-0.142
21,CCGTGTAG,0.286
22,ATGACATA,0.379 (active)
23,CATGACAG,0.151
24,GATGTCAA,0.332 (active)

row,Sequence,PBM E-score
1,ATATGTTA,0.338 (active)
2,CACATTAC,0.141
3,AATCGTGC,0.105
4,ATTGAAAA,0.0968
5,ATATATTC,0.192
6,AGTGTCAC,0.13
7,ATGTACAT,≥ 0.469 (active)
8,GCAAGCAA,-0.0127
9,GAACACGA,0.32 (active)
10,ACATGCTG,0.332 (active)
11,AACATATT,≥ 0.347 (active)
12,ACTTGAAC,0.132
13,ATATCGTC,0.107
14,GTTAAACA,0.339 (active)
15,CAGTGTTA,0.24
16,CTTACATA,0.288
17,CAACCTGG,0.0642
18,ATATTACC,0.186
19,AAACAAAA,0.189
20,CCGAGCAG,-0.0223
21,ACTAGCGC,-0.134
22,ACCGTGCA,0.00395
23,CCTGTTAA,0.188
24,ACGCATCC,-0.0982

row,Sequence,PBM E-score
1,CTCGCACA,-0.0236
2,ATTAGAGG,-0.11
3,AGCGTCTA,-0.0661
4,ATGTTATC,0.351 (active)
5,GATCGCAC,0.0699
6,GACTCGCA,-0.115
7,CTGACATC,0.28
8,TAAAAAGA,0.0988
9,CTTGTTGA,0.26
10,AATACACG,0.343 (active)
11,CTCACCCC,-0.125
12,ATATAACA,0.372 (active)
13,AACCACAC,0.0803
14,CTGATGTA,0.251
15,AGTTCAAC,0.0449
16,GTGATTCA,0.0823
17,ACAGTTCA,0.0978
18,CCCTTGTA,0.337 (active)
19,GACAAGTA,0.355 (active)
